Bioassay records: PubChem, several laboratories
Autofluor counter – counter-screen for toxin protease inhibitors: compound fluorescence; fluorescence intensity (test concentration not listed); AID 624483; compound autofluorescence counterscreen, microsphere flow cytometry; stronger effect = higher value; hit rate 3.1% among 360,000; in the data active = fluorescence intensity above about 16000; inconclusive = no clear call, values can overlap the other calls
VHR inh abs – DUSP3 (human) phosphatase inhibition | P51452 | recombinant VHR phosphatase, pNPP absorbance | inhibition, % at 13.3 µM | hit rate 0.52% among 290,000 | AID 1654; in the data active = inhibition above about 50%
Target sequence (P51452 whole entry, looked up): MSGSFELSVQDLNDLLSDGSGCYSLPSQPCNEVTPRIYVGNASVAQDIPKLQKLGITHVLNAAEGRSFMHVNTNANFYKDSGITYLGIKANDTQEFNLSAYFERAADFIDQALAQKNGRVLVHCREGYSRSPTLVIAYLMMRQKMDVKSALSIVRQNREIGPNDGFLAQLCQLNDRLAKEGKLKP
SARS 3CLpro inh – SARS-CoV 3CLpro protease inhibition; recombinant SARS-CoV 3CLpro, quenched FRET peptide cleavage; hit rate 0.14% among 290,000; P0C6X7; inhibition, % at 6 µM; in the data active = inhibition above about 12%
Anthrax LF inh2 – anthrax lethal factor protease inhibition. inhibition, % at 10 µM. multiplex microsphere protease cleavage assay, LF. hit rate 0.12% among 360,000. AID 588501. P15917
BoNT A protease – BoNT A light chain protease inhibition. multiplex microsphere protease substrate cleavage, flow cytometry. inhibition, % at 10 µM. hit rate 0.17% among 360,000. AID 588499
BoNT-F LC inh – inhibitors of Botulinum neurotoxin F light chain protease; Multiplex microsphere protease cleavage assay, flow cytometry; inhibition, % at 10 µM; hit rate 0.22% among 360,000; in the data active = inhibition above about 35%, passing the limit was not always enough; inconclusive = no clear call, values can overlap the other calls
Of the large screens only hits and unclear results are named; the others gave an inactive call. Most compounds without a hit are left out; they make up all but 3.9% or so of the library. Cut-off read from the data, not from the text of the source, unless noted: active = inhibition above about 30%; inconclusive = no clear call, values can overlap the other calls; inactive = below that.

CC12CCC(C(N)=O)(C1Br)C2(C)C (stereo not drawn)	none
COC(=O)CN(c1ccc2c(c1)OCO2)S(C)(=O)=O	Autofluor counter 24591
O=C1CN(C(=O)CSc2nncn2-c2ccccc2)c2ccccc2N1	Autofluor counter 21221
Cc1cc(C)n2c(SCc3ccc(C#N)cc3)nnc2n1	Autofluor counter 22207
O=C(NCC(c1ccco1)N1CCCCC1)c1ccc(S(=O)(=O)Nc2ccccc2)cc1 (stereo not drawn)	Autofluor counter inconclusive (no result: VHR inh abs, SARS 3CLpro inh)
CC(C)CN(CC(C)C)c1nn[nH]n1	none (no result: VHR inh abs, SARS 3CLpro inh)
O=C(Nc1ccc2c(c1)OCO2)c1cc(-c2ccncc2)nc2ccccc12	none
Cc1ccc(-c2c3c([nH]c(=S)c2C#N)CCCC3)o1	Autofluor counter 24820, BoNT A protease inconclusive
Clc1cccc(Cc2ccc(Cl)nn2)c1	none
COc1ccc(CCN2C(=O)CCC2(C)c2nnnn2-c2ccc3c(c2)OCCO3)cc1OC (stereo not drawn)	none (no result: VHR inh abs, SARS 3CLpro inh)
Cc1ccccc1-n1nc(C)c2cc(C(=O)N3CCOCC3)sc21	Autofluor counter 23082, BoNT A protease inconclusive
CCCC(C)NC(=O)c1sc2nc3n(c(=O)c2c1C)CCC3 (stereo not drawn)	VHR inh abs 54
CCCCC(=O)Nc1ccc(C(=O)Nc2nnc(COC)s2)cc1	Autofluor counter 21834
CCN(CC)S(=O)(=O)c1ccc(NC(=O)COc2c(OC)cccc2OC)cc1	VHR inh abs 56
O=C(NCCCN1CCCC1=O)c1sc2ccccc2c1Cl	Autofluor counter inconclusive
CSCc1c(C(=O)NCCc2ccccn2)oc2ccccc12	none
CCCC1OC(c2ccco2)OCC1CC (stereo not drawn)	none (no result: VHR inh abs, SARS 3CLpro inh)
COCOCCn1cc(CN2CCS(=O)(=O)N(Cc3ccc(-c4ccncc4)cc3)C(C(C)C)C2=O)nn1 (stereo not drawn)	none (no result: VHR inh abs, SARS 3CLpro inh)
Cc1nc2c(C(=O)O)cnn2c(C)c1Cc1ccccc1F	Autofluor counter 19848, BoNT A protease inconclusive (no result: SARS 3CLpro inh)
CCC(=O)Nc1nnc(Cc2ccccc2)s1	none
Cc1ccc2cc(CCNC(=O)Cc3cccs3)c(=O)[nH]c2c1	none
O=C(c1ccc(Br)s1)N1CCN(C/C=C/c2ccccc2)CC1	Autofluor counter 22315
COc1cc2cc(C(c3nnnn3Cc3ccc(F)cc3)N3CCCCCC3)c(=O)[nH]c2cc1OC (stereo not drawn)	Autofluor counter 18413, BoNT A protease inconclusive
COc1cccc(C#Cc2c(C=O)n(C)c3ccccc23)c1	Anthrax LF inh2 37.1, BoNT A protease 36.3 (no result: VHR inh abs, SARS 3CLpro inh)
CC(C)(C)C1CCC(=NNc2ncc(C(F)(F)F)cc2Cl)CC1 (stereo not drawn)	Autofluor counter 22794, BoNT A protease inconclusive
COc1cc(C(=O)OCC(=O)NC2CCCC2)cc(NC(=O)c2ccco2)c1OC	Autofluor counter 20665
Cc1ccc(C(=O)OCC(=O)Nc2ccccc2)cc1NC(=O)c1ccco1	Autofluor counter 17209
O=C(O)c1ccc(C(=O)O)c(C(=O)c2ccccc2)c1	Autofluor counter 17146
Cn1c(=O)oc2cc(S(=O)(=O)N3CCCCC3)ccc21	none
CCCN(CCC)S(=O)(=O)c1ccc(NC(=O)COc2ccccc2)cc1	Autofluor counter 16179, BoNT A protease inconclusive
N#Cc1ccc(S(=O)(=O)N2CCC(C(=O)N3CCN(Cc4ccc5c(c4)OCO5)CC3)CC2)cc1	none (no result: VHR inh abs, SARS 3CLpro inh)
O=C(c1cc(-c2ccc3c(c2)OCO3)on1)N1CCOCC1	Autofluor counter 23477, BoNT A protease inconclusive
CNC(=O)CN1C(=O)NC(Cc2c[nH]c3ccccc23)C1=O (stereo not drawn)	none
CCN(CC)c1ccc2cc(-c3nc4ccccc4n3C)c(=O)oc2c1	Autofluor counter 16417
Cc1cc(NC(=O)COC(=O)c2ccc(C)c(C)c2)no1	none (no result: VHR inh abs, SARS 3CLpro inh)
CC(C(=O)Nc1cccc(S(=O)(=O)N2CCOCC2)c1)N1CCN(c2ccc(F)cc2)CC1 (stereo not drawn)	none
O=[N+]([O-])c1ccc(-c2cn(-c3ccc(Cl)cc3)cn2)cc1	none (no result: VHR inh abs, SARS 3CLpro inh)
C=CCn1c(Cc2csc(N)n2)nnc1SCC(=O)Nc1ccccc1C(F)(F)F	Autofluor counter 23049
Cc1ccccc1OCC(=O)N/N=C/c1ccc([N+](=O)[O-])o1	VHR inh abs 52
Cc1ccc(S(=O)(=O)c2nc(S(C)(=O)=O)sc2N2CCN(C)CC2)cc1	VHR inh abs 56
COCCCn1nnnc1SCC(=O)Nc1nc2ccccc2s1	none
CCC(C)NCCCCOc1ccc(C)cc1[N+](=O)[O-] (stereo not drawn)	Autofluor counter 20177
Cc1ccc(Nc2nc(N)nc(CN3CCN(Cc4ccc5c(c4)OCO5)CC3)n2)cc1Cl	Autofluor counter 23185
COC(=O)COc1cccc(NC(=O)c2ccccc2)c1	Autofluor counter 24578, BoNT A protease inconclusive
CC(C)c1ccc(C(=O)N2CCCCC2c2cc(C(=O)NCc3cccnc3)no2)cc1 (stereo not drawn)	none (no result: VHR inh abs, SARS 3CLpro inh)
COc1cccc(OC)c1C(=O)N1CCN(S(=O)(=O)c2ccccc2)CC1	none
CC1(Cc2ccccc2F)C(=O)Nc2c(Cl)ccc(Cl)c21 (stereo not drawn)	none (no result: VHR inh abs, SARS 3CLpro inh)
COC(=O)Cc1ccc(NC(C)=O)cc1	none (no result: VHR inh abs, SARS 3CLpro inh)
CC(C)CCNC(=O)C(=O)NCCC1=CCCCC1	none
CC1(C(=O)Nc2ccc(Cl)c(Cl)c2)CCN1C(=O)C1CCCCC1 (stereo not drawn)	none (no result: VHR inh abs, SARS 3CLpro inh)
O=C(NCCc1ccccc1Cl)C1CCC(=O)N(CC2CCCCC2)C1 (stereo not drawn)	none
COc1ccc(CC(=O)NC2CCN(Cc3nnnn3C(C)(C)C)CC2)cc1OC	Autofluor counter 20961, BoNT A protease inconclusive
Cc1cc(C)cc(NC(=O)c2cc(C)nc3ccccc23)c1	VHR inh abs 58.7
CCc1nc2oc3ccccc3c(=O)c2c(=O)n1-c1ccccc1	Autofluor counter 16529
CCCn1c2c(c(O)c(C(=O)Nc3ncccc3C)c1=O)CCCC2	Autofluor counter 22788
CC(=O)Nc1cc(C(N)=O)c(Cl)cc1Cl	Autofluor counter inconclusive, BoNT A protease inconclusive
Clc1ccc(Cn2cc(Br)cn2)cc1Cl	none
CCn1c(-c2cccnc2Cl)nc2cc(Cl)c(Cl)cc21	Autofluor counter 23561, BoNT A protease inconclusive
COc1cccc(-c2ccc(=O)n(CC(=O)Nc3cc4c(cc3NC(C)=O)OCCO4)n2)c1	Autofluor counter 21027, BoNT A protease inconclusive
Cc1ccc(SCC(=O)N2CCN(S(=O)(=O)c3cccs3)CC2)cc1	none (no result: VHR inh abs, SARS 3CLpro inh)
O=C(Nc1c(F)cc(F)cc1Br)c1cc(-c2ccco2)on1	none
Cc1ccc(Nc2nc(C(=O)NCc3ccco3)cs2)cc1	Autofluor counter 21266
CCC(=O)NCCC(c1ccco1)c1ccccc1OC (stereo not drawn)	none
Cc1cccc(NC(=O)C2CCCN(C(=O)Nc3ccccc3)C2)c1C (stereo not drawn)	Autofluor counter 22928, BoNT A protease inconclusive
